# Most compounds without a hit are left out; they make up all but 20% or so of the library.
# HCMV inh: qHTS Assay for inhibitors of the human cytomegalovirus (HCMV); activity change, negative = inhibition, % at 57.5 µM; actives 4.5% (n = 410,000); HFF cells, HCMV-luciferase reporter, 72 h; hits give low values; AID 1259415, 2018; in the data active = activity change below about -60%; inconclusive = no clear call, values can overlap the other calls; inactive = above about -39%; also: % is scaled to controls: 0 for no effect and ±100 for the full control effect
#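 Compounds were evaluated in HFFs infected with an HCMV luciferase reporter virus (MOI 1 PFU/cell). Luciferase in lysates collected 72 h post infection served as the replication measure.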
# Shiga toxin inh: A qHTS for Small Molecule Inhibitors of Shiga Toxin; Vero cells, Shiga toxin protein synthesis inhibition reporter; inhibition, % at 38.7 µM; actives 9.2% (n = 290,000); AID 2315, 2010; in the data active = inhibition mostly above about 28%, no sharp cut-off; inactive = mostly below about 43%; also: 0% is about no effect
# Pf growth 48h: Primary qHTS for delayed death inhibitors of the malarial parasite plastid, 48 hour incubation | P. falciparum luciferase growth in erythrocytes, 48 h | actives 5.9% (n = 310,000) | Potency, µM (titrated, usually from 28.7 µM), for the others: at the top dose activity change, negative = inhibition, usual class: inhibitors; also: potency is read from the fitted curve at half-maximal effect; % is scaled to controls: 0 for no effect and ±100 for the full control effect
#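 In quantitative HTS format, infected erythrocytes bearing luciferase-reporter parasites were treated for a single generation at 37 C. Luminescence after adding detection reagent served as the growth measure.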
# CHX counter: Cycloheximide Counterscreen for Small Molecule Inhibitors of Shiga Toxin; cell reporter, cycloheximide protein synthesis inhibition counterscreen; max response, %; actives 12% (n = 300,000); AID 2314, 2010; in the data active = max response mostly above about 13%, no sharp cut-off; inactive = mostly below about 14%; also: read at 38.3 µM for the half of the compounds with a filed dose; 0% is about no effect
# Pf growth 96h: Primary qHTS for delayed death inhibitors of the malarial parasite plastid, 96 hour incubation; P. falciparum luciferase reporter growth, 96 h; actives 6.9% (n = 320,000); Potency, µM (series often up to 28.7 µM), for inactives: at the highest dose activity change, negative = inhibition, most hits filed as inhibitors; also: potency is read from the fitted curve at half-maximal effect; % is scaled to controls: 0 for no effect and ±100 for the full control effect
#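 Delayed-death screen, second-generation endpoint: infected erythrocytes, 2% hematocrit, 0.05% parasitemia final; 96 hours at 37 C, 5% CO2; luciferase detection reagent; luminescence decrease equals reduced growth.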
# * hit, by the source's call; ? = inconclusive; nt = no result shown. Unless noted, calls follow the shape of the dose curve; as a rule, active = well fitted inhibition curve with a large enough effect; inconclusive = small, poorly fitted or top-dose-only effect, or another doubt; inactive = no such curve, though single readings can be large or run the other way.
SMILES,HCMV inh,Shiga toxin inh,Pf growth 48h,CHX counter,Pf growth 96h
CCOC(=O)CSC1=NC(=O)/C(=C/c2ccc(OC)cc2)S1,nt,61*,52%,22*,-2%
C/C(=N\NC(=O)c1cc(-c2ccc(Cl)s2)[nH]n1)c1ccncc1,-20,-3,?,-3,27%
COc1ccc(C(=O)C[n+]2cccc3cc(OC)ccc32)cc1,-66*,-8,9.3µM*,3,?
CSCc1ccc(C(=O)Nc2ccc(C(N)=O)cc2)cc1,119,50*,67%,28*,101%
CCCCNC(=O)Oc1cccc(N2CCCC2=O)c1,3,-2,23%,-1,4%
O=C(N/N=C/c1ccccn1)c1ccncc1,16,97*,38%,52*,39%
Cc1cc(O)c(-c2cc(C(=O)NCc3ccc4c(c3)OCO4)[nH]n2)cc1C,-22,84,0%,2,?
C[n+]1cc2c3c(ccc2c2ccc4cc5c(cc4c21)OCO5)OCO3,-98*,-37,66%,-15,104%
CCCNc1c(NS(=O)(=O)c2cccs2)c(=O)oc2ccccc12,-30,1,12%,-2,3%
O=C(N/N=C/c1sc(N2CCOCC2)nc1-c1ccccc1)c1cccc(S(=O)(=O)N2CCCC2)c1,-112*,20,?,-2,?
CCOc1cc(C#N)c(NC(=O)c2ccc(OC)c(S(=O)(=O)N3CCCCC3)c2)cc1OCC,-33,nt,nt,nt,nt
CCc1ccc(NC(=O)NCCN2CCc3ccccc3C2)cc1,73,15,4%,15,2.1µM*
Cc1cccc(NC(=O)c2ccc3c(c2)C(=O)N(c2ccccc2C)C3=O)n1,?,nt,80%,nt,94%
CN(C)S(=O)(=O)c1ccc(Cl)c(C(=O)OCC(=O)NNC(=O)c2cccs2)c1,0,nt,3%,nt,31%
COc1ccc(NC(=O)c2ccc([N+](=O)[O-])cc2[N+](=O)[O-])c(OC)c1,-4,-17,9%,2,10%
CCC(=O)N1CCCC1(C)C(=O)Nc1cccc(Oc2ccccc2)c1 (configuration not stated),1,nt,nt,nt,nt
COc1ccc(N2CC(NC(=O)/C=C\c3ccccc3)CC2=O)cc1OC (configuration not stated),-4,nt,nt,nt,nt
CC(C)(C)S(=O)c1cccs1 (configuration not stated),-24,-18,nt,1,11%
C=CCOn1c(=O)c(-c2ccccc2)[n+]([O-])c2ccccc21,?,1,24%,2,?
CCOC(=O)c1cnc(-n2nc(C)cc2C)nc1Nc1ccc(C)cc1,26,6,?,8,?
COc1cc(OC)cc(-c2cc(N)n(S(=O)(=O)Cc3ccccc3)n2)c1,9,-7,nt,-6,8.3µM*
CC(NC(=O)COC(=O)COc1ccc(C(=O)c2ccccc2)cc1)c1ccccc1 (configuration not stated),3,nt,4%,nt,0%
CCCCNS(=O)(=O)c1ccc2nc(-c3cccnc3)cc(C(=O)NCCCOCC)c2c1,-3,-6,14%,7,?
Cc1cc(C)cc(C(=O)Nc2cccc(-c3nc4ncccc4o3)c2C)c1,-6,nt,nt,nt,nt
COc1ccc(C2c3c(oc4c(C)cc(C)cc4c3=O)C(=O)N2Cc2cccnc2)cc1OC (configuration not stated),nt,-33,0%,-5,9.3µM*
SMILES,HCMV inh,Shiga toxin inh,Pf growth 48h,CHX counter,Pf growth 96h
CCSC1=C(C#N)C(c2cccc(Br)c2)CC(=O)N1 (configuration not stated),25,4,6.6µM*,6,13%
C[C@@H]1c2ccccc2N2C[C@H](Cc3ccc(C(=O)c4ccccc4)cc3)C[C@@H]12,-12,nt,nt,nt,nt
Cc1ccc(-c2noc(-c3ccno3)n2)cc1,26,82*,41%,49*,31%
COc1cc(N(C)C)ccc1C=c1c2ccccc2n2c1cc(-c1ccccc1)[n+]2C,-99*,nt,nt,nt,nt
CCN(CC)CCNC(=O)c1ccc(NC(=O)c2ccc(Cl)c(S(=O)(=O)Nc3ccccc3OC)c2)cc1,nt,-2,?,-3,2.3µM*
O=C(CCn1cnc2ccccc21)N/N=C/c1ccccc1O,?,60*,?,24*,9%
COc1ccc(/C=C/C(=O)OCC(=O)NCc2ccccc2Cl)cc1OC,16,nt,nt,nt,nt
COc1ccc(C2CCCN2C(=S)Nc2cccc(Cl)c2C)cc1OC (configuration not stated),?,-10,?,2,19%
COc1cccc(-n2nnnc2S(C)(=O)=O)c1,nt,-13,nt,13,?
O=C1c2cccc3cccc(c23)C(=O)N1CCc1ccccc1,157,95*,361%,51*,?
Cc1nc(Nc2ccccc2)[nH]c(=O)c1CCC(C)C,?,-6,?,-1,nt
Cc1nc2cccnc2n1-c1cccc(C(=O)NCCN(C)C)c1,0,nt,nt,nt,nt
CCC(CC)C(=O)Nc1c(C(=O)N2CCN(c3ccccc3F)CC2)oc2ccccc12,-19,nt,nt,nt,nt
COc1ccc(S[C@]2(c3nc(C)no3)CC(=O)N(c3ccc(OC)cc3)[C@@H]2c2ccc(OC)cc2)cc1,-8,nt,nt,nt,nt
Cc1ccc(S(=O)(=O)NCCC(=O)N2CCC(C)CC2)cc1,18,nt,1%,nt,-9%
O=C(O)c1cnn(-c2ccccc2)c1C(F)(F)F,-80*,10,119%,8,33%
N/C(=N\OC(=O)c1ccccc1F)c1ccc([N+](=O)[O-])cc1,-13,39,nt,30*,215%
Cc1ccc(NC(=O)CSc2ncccn2)cc1S(=O)(=O)N1CCCCC1,-23,nt,0%,nt,?
O=C(Nc1ccnn1C1CCN(C(=O)Cc2cccc(Cl)c2)CC1)C1CC1,29,20,-7%,3,13µM*
COc1ccccc1N1CCN(C(=O)c2cc(S(=O)(=O)N3CCCCC3)ccc2C)CC1,16,nt,nt,nt,nt
COc1ccc(C(=O)Nc2ccnn2C2CCN(C(=O)C3CCOC3)CC2)cc1 (configuration not stated),16,53*,34%,25*,-2%
CCOc1ccc(/C=C/C(=O)Nc2ccccc2C(F)(F)F)cc1,25,38*,47%,36*,-23%
Cc1cc(C)c(S(=O)(=O)NCc2ccc3c(c2)cc(C)n3C)c(C)c1,-93*,-9,-11%,1,-2%
Cc1ccc2[nH]cc(C(c3ccccc3)c3ccc(C)s3)c2c1 (configuration not stated),-100*,nt,nt,nt,nt
COc1ccc(NC(=O)c2nn(C)c3c2CS(=O)(=O)c2ccccc2-3)cc1Cl,11,nt,nt,nt,nt
O=C(Cn1nc(C(=O)O)c2ccccc2c1=O)Nc1cc(C(F)(F)F)ccc1-n1cncn1,-23,nt,-24%,nt,-5%
